# According to PubChem BioAssay AID2782 (National Center for Advancing Translational Sciences (NCATS), 2010):
# Inconclusive results are not listed. Activity calls are given as the source filed them. Calls follow the shape of the dose curve; as a rule, active = well fitted inhibition curve with a large enough effect in the polarisation, with a control signal flat (not every such curve was filed as active); inconclusive = small, poorly fitted or top-dose-only effect, or effect the other way, or a change in a side signal; inactive = no such curve, though single readings can be large or run the other way; the % refers to the polarisation.
# Test: Confirmation of Inhibitors Targeting the Menin-MLL Interaction in MLL Related Leukemias: Competition With Texas Red Labeled MLL-derived Mutant Peptide
# Conditions: fluorescence polarization, Texas Red MLL peptide displacement; series mostly up to 94.6 µM; FP change, negative = inhibition: at the top concentration
# Method in brief: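 Hits from the primary screen were retested: compounds were incubated 1 hr at ambient with 200 nM menin, 50 nM Texas Red mutant peptide and 25 nM fluorescein wild-type peptide (Tris pH 7.5, BSA-supplemented buffer), then fluorescence polarization was read.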
# % is scaled to controls: 0 for no effect and ±100 for the full control effect; potency is read from the fitted curve at half-maximal effect.
SMILES,"FP change, negative = inhibition",Potency
Cc1ccc(NS(=O)(=O)c2csc(C(N)=O)c2)cc1C,4.48% [at 288 µM] (inactive),
O=C(NC(=S)Nc1nc(-c2ccc(Br)cc2)cs1)c1cccnc1,31.5% [at 288 µM] (inactive),
COc1ccc(OCCCn2ccnc2)cc1,-7.95% (inactive),
Cc1nn(-c2ccccc2)c2nc(N)c(C(N)=O)cc12,-10.8% (inactive),
CNC[C@H](CC1CCCCC1)NC[C@H](Cc1ccccc1)NCCC12CC3CC(CC(C3)C1)C2,,63.1 µM (active)
COc1ccc(-c2cc(=O)c3c(O)cc(O)c(-c4cc(-c5cc(=O)c6c(O)cc(O)cc6o5)ccc4OC)c3o2)cc1,47.8% [at 288 µM] (inactive),
COc1cc2c(cc1NC(=S)NC(=O)c1c(OC)cccc1OC)oc1ccccc12,,11.2 µM (active)
O=C(c1cc(F)c(F)cc1Cl)N1CCN(c2ncccn2)CC1,13.9% (inactive),
O=C(Nc1ccc2c(c1)OCO2)c1ccccc1,-17.2% (inactive),
COc1ccc(CNC(=O)C(c2ccc(O)cc2)N(Cc2ccco2)C(=O)c2snc(C(N)=O)c2N)cc1 (stereo not drawn),35.1% [at 288 µM] (inactive),
CCC(C)CCCCC(=O)N[C@@H](CCN)C(=O)N[C@H](C(=O)N[C@@H](CCN)C(=O)N[C@H]1CCNC(=O)C([C@@H](C)O)NC(=O)[C@@H](CCN)NC(=O)[C@H](CCN)NC(=O)[C@H](CC(C)C)NC(=O)[C@@H](CC(C)C)NC(=O)[C@H](CCN)NC1=O)[C@@H](C)O (stereo partly drawn),,7.94 µM (active)
CCN1C(=O)c2ccccc2S(=O)(=O)c2ccc(C(=O)NCCCN(CC(C)C)CC(C)C)cc21,13% (inactive),
N#CC1=C(N)OC2=C(C(=O)CC(c3ccco3)C2)C1c1ccc(OCc2c(F)cccc2Cl)cc1 (stereo not drawn),66.6% [at 288 µM] (inactive),
CCC(c1nnnn1Cc1ccc(F)cc1)N1CCN(C2CCCCC2)CC1 (stereo not drawn),,35.5 µM (active)
O=C(Cn1nc(-c2ccccc2)ccc1=O)N1CCCCC1,-9.46% [at 288 µM] (inactive),
CCC(=O)Nc1ccc(-c2cc(-c3ccccc3)nc(-c3ccc(NC(=O)CC)cc3)n2)cc1,,39.8 µM (active)
CC1(C)CN=C(N2CCN(c3ncnc4sc5c(c34)CCCC5)CC2)S1,,14.2 µM (active)
COc1ccc(CN2CCN(C(C)C(=O)N(C)Cc3cccc(F)c3)CC2)cc1OC (stereo not drawn),23.5% (inactive),
